# From the supplement of paper PMC10849652
# Of roughly 7,900 targets only a part is listed; those with a hit were picked by preference. About 0.6% of all pairs of compound and target were hits. Unmarked numbers belong to inactive results.
# Columns and labels:
# Test in all cases: log2 fold change, soluble protein after heating vs DMSO (PISA); higher = thermal stabilisation; K562 cells, 10 uM, 30 min; active = over 0.2 and 3.5 SD of the protein, either way, in both replicates (recomputed)
# [1] = compound: C1COCCN1CCN2C3=CC=CC=C3N=C2NC(=O)C4=CC(=CC=C4)[N+](=O)[O-] [IRAK-1-4 Inhibitor I]
# How it was run: (§1)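 Soluble protein was quantified by TMTpro 16plex LC-MS/MS after channel sums were equalised. It was obtained as the supernatant after 21,000xg for 90 min from pooled aliquots of K562 cells (2×10^6 cells/mL, 10 μM compound, 30 min) heated for 3 min across 48°C-58°C and extracted in PBS with 0.5% NP-40 at 4°C. Thermal stability values are relative to control samples and come from duplicates. They are given as log2 fold changes.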
# [2] = compound: C=CC(=O)N1CCC[C@@H](n2nc(-c3ccc(Oc4ccccc4)cc3)c3c(N)ncnc32)C1 [ibrutinib]
# How it was run: as §1
# [3] = compound: CC(C)(O)CC(=O)NCCn1ccc2ncnc(Nc3ccc(Oc4cccc(C(F)(F)F)c4)c(Cl)c3)c21
# How it was run: as §1
# [4] = compound: CC(C)C1=C2N=C(C=C(N2N=C1)NCC3=CC=CC=C3)NCCCCCCN
# How it was run: as §1
# [5] = compound: CC(C)N(C[C@H]1O[C@@H](n2cnc3c(N)ncnc32)[C@H](O)[C@@H]1O)[C@H]1C[C@@H](CCc2nc3cc(C(C)(C)C)ccc3[nH]2)C1 [pinometostat]
# How it was run: as §1
# [6] = compound: CC1=C(C(CC(=O)N1)C2=CC=C(C=C2)C(F)(F)F)C(=O)NC3=C(C=C4C(=C3)C=NN4)F
# How it was run: as §1
# [7] = compound: CC1=C(C=C(C=C1)NC(=O)C2=CC(=CC=C2)C(C)(C)C#N)NC3=CC4=C(C=C3)N=CN(C4=O)C
# How it was run: as §1
# [8] = compound: CC1=NC(=CC=C1)C2=C(N=C(N2)C(C)(C)C)C3=CC4=NC=CN=C4C=C3
# How it was run: as §1
# [9] = compound: CCCCN(Cc1ccc(C(=O)NO)cc1)C(=O)Nc1ccccc1 [Nexturastat A]
# How it was run: as §1
# [10] = compound: CCCS(=O)(=O)Nc1ccc(F)c(C(=O)c2c[nH]c3ncc(-c4ccc(Cl)cc4)cc23)c1F [vemurafenib]
# How it was run: as §1
# [11] = compound: CCCc1cc(C)[nH]c(=O)c1CNC(=O)c1cc(-c2ccnc(N3CCN(C)CC3)c2)cc2c1cnn2C(C)C
# How it was run: as §1
# [12] = compound: CCN(CC)Cc1ccc2cc(COC(=O)Nc3ccc(C(=O)NO)cc3)ccc2c1 [givinostat]
# How it was run: as §1
# [13] = compound: CCN(CCCOc1ccc2c(Nc3cc(CC(=O)Nc4cccc(F)c4)[nH]n3)ncnc2c1)CCOP(=O)(O)O [barasertib]
# How it was run: as §1
# [14] = compound: CC(C)(C)Cn1c(N)nc2ccc(-c3[nH]c(C(C)(C)C)nc3-c3ccc(F)cc3)nc21 [ralimetinib]
# How it was run: as §1
# [15] = compound: CC(C)C[C@@H](C=O)NC(=O)[C@H](CC(C)C)NC(=O)[C@H](CC(C)C)NC(=O)OCc1ccccc1
# How it was run: as §1
# [16] = compound: CC1=C(C2=C(C=C1)C(=O)C3=CC=CC=C3N2CCCN)C
# How it was run: as §1
# [17] = compound: CC1=C(C=C(C=C1)NC(=O)C2=CC(=CC=C2)N(C)C)NC(=O)C3=CC=C(C=C3)O
# How it was run: as §1
# [18] = compound: CC1=CC=C(C=C1)SC2=C3C=C(SC3=CN=C2)C(=O)N
# How it was run: as §1
# [19] = compound: CCCS(=O)(=O)Nc1ccc(F)c(C(=O)c2c[nH]c3ncc(Cl)cc23)c1F
# How it was run: as §1
# [20] = compound: CC(=O)c1cnc2ccc(-c3cc(Cl)c(O)c(Cl)c3)nc2c1N[C@H]1CC[C@H](CN(C)C)CC1
# How it was run: as §1
# Chain of UniProt Q9H6D7 (Q9H6D7 whole entry, looked up): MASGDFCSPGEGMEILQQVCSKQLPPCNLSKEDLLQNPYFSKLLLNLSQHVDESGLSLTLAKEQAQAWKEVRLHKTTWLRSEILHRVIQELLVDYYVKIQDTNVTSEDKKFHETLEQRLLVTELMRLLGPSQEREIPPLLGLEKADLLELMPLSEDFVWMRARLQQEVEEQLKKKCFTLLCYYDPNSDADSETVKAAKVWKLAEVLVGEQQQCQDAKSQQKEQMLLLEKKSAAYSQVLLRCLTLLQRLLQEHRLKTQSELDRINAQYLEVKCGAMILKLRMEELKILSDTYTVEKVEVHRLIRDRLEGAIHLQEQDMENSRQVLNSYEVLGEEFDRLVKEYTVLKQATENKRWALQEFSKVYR
# Chain of UniProt Q96SL8 (Q96SL8 whole entry, looked up): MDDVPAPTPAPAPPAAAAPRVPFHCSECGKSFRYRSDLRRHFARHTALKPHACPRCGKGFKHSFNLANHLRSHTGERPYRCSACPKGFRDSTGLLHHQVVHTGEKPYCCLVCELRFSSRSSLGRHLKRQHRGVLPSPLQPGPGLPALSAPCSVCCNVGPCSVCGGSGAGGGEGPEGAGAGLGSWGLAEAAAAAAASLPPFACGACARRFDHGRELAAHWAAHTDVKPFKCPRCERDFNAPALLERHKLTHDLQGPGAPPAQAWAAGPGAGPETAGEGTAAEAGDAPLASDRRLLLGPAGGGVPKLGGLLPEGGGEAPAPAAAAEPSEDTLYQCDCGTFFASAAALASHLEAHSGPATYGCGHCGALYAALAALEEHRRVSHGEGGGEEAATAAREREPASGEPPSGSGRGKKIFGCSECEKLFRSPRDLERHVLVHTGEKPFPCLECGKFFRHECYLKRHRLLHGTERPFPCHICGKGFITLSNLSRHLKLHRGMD
# Chain of UniProt Q9Y248 (Q9Y248 whole entry, looked up): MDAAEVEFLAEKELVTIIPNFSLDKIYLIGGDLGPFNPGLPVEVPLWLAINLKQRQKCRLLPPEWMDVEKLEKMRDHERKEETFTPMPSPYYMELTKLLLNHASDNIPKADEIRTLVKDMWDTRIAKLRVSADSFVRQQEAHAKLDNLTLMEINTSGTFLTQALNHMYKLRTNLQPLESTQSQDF
# Chain of UniProt Q14956 (Q14956 whole entry, looked up): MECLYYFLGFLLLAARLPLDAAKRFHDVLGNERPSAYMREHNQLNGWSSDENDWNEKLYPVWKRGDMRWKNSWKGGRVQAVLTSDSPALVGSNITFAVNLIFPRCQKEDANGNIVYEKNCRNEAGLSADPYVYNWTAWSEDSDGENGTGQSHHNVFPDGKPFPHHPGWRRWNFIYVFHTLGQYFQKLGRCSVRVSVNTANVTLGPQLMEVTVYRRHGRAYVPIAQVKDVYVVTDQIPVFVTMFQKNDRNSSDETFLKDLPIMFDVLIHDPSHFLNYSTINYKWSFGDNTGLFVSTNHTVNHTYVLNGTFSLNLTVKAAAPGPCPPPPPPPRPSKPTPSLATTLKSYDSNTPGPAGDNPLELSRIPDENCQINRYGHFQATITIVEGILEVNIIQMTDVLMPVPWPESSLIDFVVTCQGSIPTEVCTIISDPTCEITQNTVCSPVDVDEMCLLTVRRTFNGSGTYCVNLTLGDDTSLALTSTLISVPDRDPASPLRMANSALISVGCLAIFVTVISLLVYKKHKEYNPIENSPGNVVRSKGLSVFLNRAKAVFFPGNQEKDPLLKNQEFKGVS
# Chain of UniProt O14976 (O14976 whole entry, looked up): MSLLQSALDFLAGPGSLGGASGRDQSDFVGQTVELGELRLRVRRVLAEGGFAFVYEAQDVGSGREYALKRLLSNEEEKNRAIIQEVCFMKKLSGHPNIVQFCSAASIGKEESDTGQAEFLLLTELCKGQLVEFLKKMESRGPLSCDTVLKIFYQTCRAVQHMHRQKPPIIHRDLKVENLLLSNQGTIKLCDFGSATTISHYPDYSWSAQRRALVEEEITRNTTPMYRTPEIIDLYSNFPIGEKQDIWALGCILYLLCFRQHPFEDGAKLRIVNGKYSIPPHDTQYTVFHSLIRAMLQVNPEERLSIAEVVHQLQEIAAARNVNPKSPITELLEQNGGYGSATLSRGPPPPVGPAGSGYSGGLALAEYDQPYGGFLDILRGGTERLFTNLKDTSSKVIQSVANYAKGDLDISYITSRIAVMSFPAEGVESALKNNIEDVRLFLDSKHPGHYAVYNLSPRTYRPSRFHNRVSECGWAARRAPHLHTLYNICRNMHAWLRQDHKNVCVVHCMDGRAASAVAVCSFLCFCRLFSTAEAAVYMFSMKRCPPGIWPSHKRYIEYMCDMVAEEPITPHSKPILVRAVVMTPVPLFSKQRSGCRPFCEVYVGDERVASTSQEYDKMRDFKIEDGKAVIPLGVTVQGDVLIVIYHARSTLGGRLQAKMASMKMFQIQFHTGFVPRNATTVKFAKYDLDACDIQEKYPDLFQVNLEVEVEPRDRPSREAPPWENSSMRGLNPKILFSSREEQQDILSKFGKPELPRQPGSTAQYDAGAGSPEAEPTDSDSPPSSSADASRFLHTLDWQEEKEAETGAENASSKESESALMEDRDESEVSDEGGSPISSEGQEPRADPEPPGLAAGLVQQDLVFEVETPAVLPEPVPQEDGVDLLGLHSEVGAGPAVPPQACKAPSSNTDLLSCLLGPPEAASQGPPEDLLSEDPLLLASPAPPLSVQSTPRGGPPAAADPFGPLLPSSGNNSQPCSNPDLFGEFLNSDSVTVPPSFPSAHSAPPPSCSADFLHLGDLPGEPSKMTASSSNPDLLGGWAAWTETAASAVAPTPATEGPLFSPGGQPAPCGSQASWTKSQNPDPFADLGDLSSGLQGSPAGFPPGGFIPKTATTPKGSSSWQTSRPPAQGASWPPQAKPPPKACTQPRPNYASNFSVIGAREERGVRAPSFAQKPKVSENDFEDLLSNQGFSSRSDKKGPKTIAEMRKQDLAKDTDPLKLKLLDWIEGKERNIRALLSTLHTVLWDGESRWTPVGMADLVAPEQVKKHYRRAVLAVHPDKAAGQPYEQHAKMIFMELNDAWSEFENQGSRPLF
# Chain of UniProt Q7Z4Q2 (Q7Z4Q2 whole entry, looked up): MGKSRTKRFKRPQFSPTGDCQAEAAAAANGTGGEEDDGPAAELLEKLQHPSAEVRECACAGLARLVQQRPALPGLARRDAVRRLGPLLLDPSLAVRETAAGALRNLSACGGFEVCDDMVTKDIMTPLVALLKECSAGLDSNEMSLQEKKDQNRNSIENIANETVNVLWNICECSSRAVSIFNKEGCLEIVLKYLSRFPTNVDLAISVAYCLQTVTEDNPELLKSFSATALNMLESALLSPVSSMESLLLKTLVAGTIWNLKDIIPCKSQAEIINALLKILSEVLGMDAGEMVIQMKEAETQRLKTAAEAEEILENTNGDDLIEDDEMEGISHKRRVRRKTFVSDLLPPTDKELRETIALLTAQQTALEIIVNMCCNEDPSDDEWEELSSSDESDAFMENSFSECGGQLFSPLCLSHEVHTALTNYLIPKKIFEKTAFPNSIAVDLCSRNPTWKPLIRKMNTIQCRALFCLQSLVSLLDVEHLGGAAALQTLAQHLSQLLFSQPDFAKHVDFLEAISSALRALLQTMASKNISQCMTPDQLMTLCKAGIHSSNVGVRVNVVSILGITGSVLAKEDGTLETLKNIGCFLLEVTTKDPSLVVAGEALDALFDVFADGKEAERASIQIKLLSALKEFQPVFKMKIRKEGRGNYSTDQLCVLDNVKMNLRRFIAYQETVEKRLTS
# Chain of UniProt Q92664 (Q92664 whole entry, looked up): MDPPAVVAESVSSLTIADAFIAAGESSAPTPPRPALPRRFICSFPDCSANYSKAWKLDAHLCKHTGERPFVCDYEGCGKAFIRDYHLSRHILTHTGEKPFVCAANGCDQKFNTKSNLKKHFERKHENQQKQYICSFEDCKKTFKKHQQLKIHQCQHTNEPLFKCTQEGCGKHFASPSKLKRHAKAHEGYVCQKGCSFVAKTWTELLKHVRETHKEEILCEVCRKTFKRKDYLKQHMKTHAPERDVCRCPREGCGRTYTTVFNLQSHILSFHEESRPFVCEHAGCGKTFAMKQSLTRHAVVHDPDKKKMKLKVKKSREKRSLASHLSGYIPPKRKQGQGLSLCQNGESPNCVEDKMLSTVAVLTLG
# Chain of UniProt P01344 (P01344 whole entry, looked up): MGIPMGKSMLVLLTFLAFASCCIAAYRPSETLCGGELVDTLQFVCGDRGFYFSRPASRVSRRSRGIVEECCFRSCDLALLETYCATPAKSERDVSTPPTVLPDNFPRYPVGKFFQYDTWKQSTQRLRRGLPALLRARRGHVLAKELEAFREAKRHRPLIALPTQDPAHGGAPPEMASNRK
# Chain of UniProt Q9BVP2 (Q9BVP2 whole entry, looked up): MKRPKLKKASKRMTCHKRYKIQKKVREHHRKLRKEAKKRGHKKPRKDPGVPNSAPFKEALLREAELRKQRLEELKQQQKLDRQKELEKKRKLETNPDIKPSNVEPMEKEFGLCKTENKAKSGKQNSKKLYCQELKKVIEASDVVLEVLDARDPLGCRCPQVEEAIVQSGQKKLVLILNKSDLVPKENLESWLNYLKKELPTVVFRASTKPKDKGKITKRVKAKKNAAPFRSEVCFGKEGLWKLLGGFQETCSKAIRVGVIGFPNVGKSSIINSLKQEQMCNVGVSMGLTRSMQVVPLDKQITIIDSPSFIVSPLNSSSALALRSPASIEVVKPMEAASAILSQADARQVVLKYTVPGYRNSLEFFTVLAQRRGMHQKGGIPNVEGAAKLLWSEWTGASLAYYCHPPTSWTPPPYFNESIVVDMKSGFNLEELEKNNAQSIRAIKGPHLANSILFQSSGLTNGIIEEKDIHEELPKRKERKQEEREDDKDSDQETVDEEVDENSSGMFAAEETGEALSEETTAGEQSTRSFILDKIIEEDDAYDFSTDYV
Target,log2 fold change [1],log2 fold change [2],log2 fold change [3],log2 fold change [4],log2 fold change [5],log2 fold change [6],log2 fold change [7],log2 fold change [8],log2 fold change [9],log2 fold change [10],log2 fold change [11],log2 fold change [12],log2 fold change [13],log2 fold change [14],log2 fold change [15],log2 fold change [16],log2 fold change [17],log2 fold change [18],log2 fold change [19],log2 fold change [20]
GOLGA6B (UniProt A6NDN3),-0.034,0.013,0.025,0.165,-0.137,-0.19,-0.035,0.033,-0.099,0.882 (active),-0.113,0.002,0.011,–,–,–,–,–,–,–
GPNMB (UniProt Q14956),–,–,0,0.108,–,–,–,–,1.64 (active),–,–,0.671,–,–,–,–,–,–,–,–
GPS2 (UniProt Q13227),-0.013,-0.006,-0.052,0.027,0.019,0.006,-0.13,-0.013,-0.316 (active),0.019,0.026,-0.145,-0.008,-0.19,-0.069,-0.135,-0.04,-0.17,-0.01,–
GTF3A (UniProt Q92664),0.034,-0.013,-0.084,-0.036,0.004,0.249,0.074,0.125,-0.054,-0.075,-0.035,-0.048,-0.053,–,–,0.107,–,0.09,0.078,0.065
GID4 (UniProt Q8IVV7),–,0.035,0.016,0.028,–,0.023,0.028,–,0.058,-0.181,-0.035,-0.03,-0.1,-0.019,0.027,-0.071,0.003,-0.07,-0.271 (active),0.025
FIZ1 (UniProt Q96SL8),-0.14,–,0.017,–,0.123,0.121,-0.164,-0.047,0.102,0.13,-0.022,–,–,–,–,–,–,–,–,–
GREB1 (UniProt Q4ZG55),0.04,–,-0.032,0.26,-0.095,–,-0.003,-0.338,0.755 (active),0.047,–,0.294,–,–,–,0.066,–,–,–,0.037
FOXO3 (UniProt O43524),-0.046,–,0.086,-0.091,0,–,0.247,0.119,0.024,-0.023,-0.159,0.012,–,-0.083,0.234,0.081,-0.039,0.037,0.017,-0.427
H3-3A (UniProt P84243),–,-0.016,–,-0.07,–,-0.004,-0.205,–,–,0.149,0.118,0.267,0.101,–,–,0.656 (active),–,0.078,0.102,–
GNL3 (UniProt Q9BVP2),–,0.047,-0.007,–,–,0.029,0.002,–,0.491 (active),-0.12,-0.307,–,0.079,–,–,0.066,–,–,–,0.012
FAT1 (UniProt Q14517),0.028,0.151,0.01,0.162,-0.095,0.019,-0.036,0.053,0.104,-0.199,-0.067,0.044,0.045,-0.448 (active),0.683,0.091,-0.218,-0.029,-0.051,–
HSPA8 (UniProt E9PN89),-0.032,-0.069,0.127,0.085,-0.004,0.07,-0.158,-0.144,-0.019,-0.276,-0.689,0.182,0.03,–,–,0.043,–,-0.261,-0.507,-0.145
HAUS4 (UniProt Q9H6D7),–,0.103,0.246,-0.51 (active),–,0.095,-0.143,–,-0.061,-0.049,-0.269,0.08,-0.16,0.112,0.139,0.048,0.003,0.084,0.012,-0.107
GINS2 (UniProt Q9Y248),0,-0.033,-0.02,-0.081,-0.067,-0.057,0.136,0.147,0.174,0.102,0.021,-0.038,0.053,0.024,-0.042,0.113,-0.168,0.099,0.029,–
GAK (UniProt O14976),-0.222,–,-0.015,-0.81,0.344,-0.213,0.214,-0.14,0.452,-0.06,0.17,0.64,–,1.13,0.084,-0.187,0.038,-0.337,0.114,1.15
FAT2 (UniProt Q9NYQ8),0.103,0.107,-0.149,-0.002,0.051,–,–,-0.114,0.456,-0.002,-0.333,0.119,0.069,0.182,0.225,0.132,-0.035,-0.113,0.009,–
HEATR3 (UniProt Q7Z4Q2),-0.08,0.006,-0.125,-0.319 (active),-0.032,0.216,0.004,0.047,0.016,0.007,-0.067,0.069,0.144,0.07,-0.137,-0.196,0.116,0.034,0.082,–
HNRNPUL1 (UniProt M0R247),0.041,–,–,0.121,-0.025,0.031,-0.059,-0.075,–,–,–,0.001,–,–,–,0.008,–,-0.148,-0.15,-0.259
IGF2 isoform 3 (UniProt P01344),0.066,–,–,-0.104,-0.107,–,–,0.136,–,0.073,–,-0.148,–,–,–,–,–,–,–,–
